From PubChem BioAssay (NCI)
This is part of a sample that, as a whole, favours compounds with a hit. Of some 83,000 tested, about 20% had one in any assay.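 Growth was measured after 48 h exposure to one concentration of compound in 96-well plates. Values under 10 count as active.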 The source made the active and inactive calls.

Tests used:
Experiment in all cases: NCI-60 one-dose screen, 48 h (100 = growth as untreated, 0 = no growth, -100 = all killed)
Conditions in all cases: 10 µM unless noted
NCI-H23 lung = system: NCI-H23 lung
NCI-H226 lung = system: NCI-H226 lung
NCI-H322M lung = system: NCI-H322M lung
HOP-62 NSCLC = system: HOP-62 NSCLC
NCI-H460 lung = system: NCI-H460 lung
HOP-92 NSCLC = system: HOP-92 NSCLC
NCI-H522 lung = system: NCI-H522 lung
A549/ATCC NSCLC = system: A549/ATCC NSCLC
786-0 renal = system: 786-0 renal
COLO 205 colon = system: COLO 205 colon
DU-145 prostate = system: DU-145 prostate
K-562 leukemia = system: K-562 leukemia
MALME-3M melanoma = system: MALME-3M melanoma
MDA-MB-231 breast = system: MDA-MB-231 breast
RXF 393 renal = system: RXF 393 renal
SF-268 CNS = system: SF-268 CNS
SF-295 CNS = system: SF-295 CNS
SF-539 CNS = system: SF-539 CNS
M14 melanoma = system: M14 melanoma

Measured: growth

CS(=O)(=O)N(c1cc(-c2ccc3ncnc(Nc4cccc(Cl)c4)c3c2)cnc1Cl)S(C)(=O)=O
active: NCI-H322M lung -1.94% | HOP-92 NSCLC -20.5% | A549/ATCC NSCLC 9.62% | COLO 205 colon 2.1% | MALME-3M melanoma -24.7% | MDA-MB-231 breast 7.55% | RXF 393 renal -20.1% | SF-295 CNS -4.24% | SF-539 CNS -8.58%
inactive: NCI-H23 lung 18.3% | NCI-H226 lung 30.1% | HOP-62 NSCLC 19.2% | NCI-H460 lung 14.1% | NCI-H522 lung 19.6% | 786-0 renal 17.5% | DU-145 prostate 21.6% | K-562 leukemia 26.5% | SF-268 CNS 24% | M14 melanoma 21.8%

CCC#CC[C@H]1C/C=C2/C(=O)C=C[C@@H]2C/C=C\CCCC(=O)O1
active: NCI-H226 lung -26.6% | HOP-62 NSCLC -3.46% | NCI-H460 lung -38.1% | HOP-92 NSCLC -5.7% | NCI-H522 lung -29% | A549/ATCC NSCLC 0.732% | 786-0 renal -37.9% | COLO 205 colon -22.7% | DU-145 prostate 9.38% | K-562 leukemia 2.38% | MALME-3M melanoma 1.52% | RXF 393 renal -65.4% | SF-268 CNS 5.57% | SF-295 CNS 4.47% | SF-539 CNS 8.07% | M14 melanoma 2.84%
inactive: NCI-H23 lung 20.4% | NCI-H322M lung 45.4% | MDA-MB-231 breast 16.1%

C=C1C(=O)O[C@H]2[C@H]1CC/C(Cn1cc(-c3ccc(N)cc3)nn1)=C\CC[C@@]1(C)O[C@@H]21
active: NCI-H226 lung -14.3% | HOP-92 NSCLC -44.3% | NCI-H522 lung -73.2% | 786-0 renal -61.3% | COLO 205 colon -63.5% | DU-145 prostate 4.28% | K-562 leukemia 6.36% | MALME-3M melanoma -23.1% | MDA-MB-231 breast 4.85% | RXF 393 renal -67.1% | SF-539 CNS -18.7% | M14 melanoma -18.2%
inactive: NCI-H23 lung 22.3% | NCI-H322M lung 78.9% | HOP-62 NSCLC 51.4% | NCI-H460 lung 74% | A549/ATCC NSCLC 48.6% | SF-268 CNS 16.6% | SF-295 CNS 67.6%

CCSc1nnc(NC(=O)COc2ccc(Cl)cc2C)s1
inactive: NCI-H23 lung 105% | NCI-H226 lung 101% | NCI-H322M lung 120% | HOP-62 NSCLC 100% | NCI-H460 lung 112% | HOP-92 NSCLC 83.2% | NCI-H522 lung 94.4% | A549/ATCC NSCLC 104% | 786-0 renal 94.7% | COLO 205 colon 93.9% | DU-145 prostate 106% | K-562 leukemia 103% | MALME-3M melanoma 106% | MDA-MB-231 breast 111% | RXF 393 renal 89.3% | SF-268 CNS 110% | SF-295 CNS 94.2% | SF-539 CNS 103% | M14 melanoma 105%

CC(Br)C(OC(=O)c1ccccc1Cl)c1cc2c(cc1Br)OCO2 (stereo not given)
inactive: NCI-H23 lung 78.3% | NCI-H226 lung 76.6% | NCI-H322M lung 82.7% | HOP-62 NSCLC 108% | NCI-H460 lung 91.8% | HOP-92 NSCLC 68.5% | NCI-H522 lung 87.9% | A549/ATCC NSCLC 91.5% | 786-0 renal 80.7% | COLO 205 colon 126% | DU-145 prostate 92.7% | K-562 leukemia 94.6% | MALME-3M melanoma 92.9% | MDA-MB-231 breast 94.3% | RXF 393 renal 77.8% | SF-268 CNS 86.1% | SF-295 CNS 101% | SF-539 CNS 100% | M14 melanoma 86.6%

CCC(=O)Oc1ccc2c(c1)CC[C@@H]1[C@@H]2CC[C@]2(C)C[C@H](OC(=O)CC)C[C@@H]12
inactive: NCI-H23 lung 79.1% | NCI-H226 lung 99.9% | NCI-H322M lung 92.6% | HOP-62 NSCLC 64.1% | NCI-H460 lung 62.6% | HOP-92 NSCLC 62.8% | NCI-H522 lung 32.1% | A549/ATCC NSCLC 71.5% | 786-0 renal 67.9% | COLO 205 colon 118% | DU-145 prostate 79.2% | K-562 leukemia 29.4% | MALME-3M melanoma 80.1% | MDA-MB-231 breast 71.4% | RXF 393 renal 86.2% | SF-268 CNS 80.1% | SF-295 CNS 51.6% | SF-539 CNS 76.6% | M14 melanoma 50.5%

O=C(NCCc1c[nH]c2ccccc12)C1Cc2ccccc2CN1C(=O)c1ccco1 (stereo not given)
inactive: NCI-H23 lung 127% | NCI-H226 lung 106% | NCI-H322M lung 87.3% | HOP-62 NSCLC 94.6% | NCI-H460 lung 114% | HOP-92 NSCLC 29.9% | NCI-H522 lung 78.6% | A549/ATCC NSCLC 97.7% | 786-0 renal 104% | COLO 205 colon 134% | DU-145 prostate 114% | K-562 leukemia 71.5% | MALME-3M melanoma 96.2% | MDA-MB-231 breast 96.2% | RXF 393 renal 154% | SF-268 CNS 111% | SF-295 CNS 113% | SF-539 CNS 103% | M14 melanoma 107%

COC(=O)CCCCCN=Cc1c(O)c(O)c(C(C)C)c2cc(C)c(-c3c(C)cc4c(C(C)C)c(O)c(O)c(C=NCCCCCC(=O)OC)c4c3O)c(O)c12
active: NCI-H460 lung 8.12% | HOP-92 NSCLC -5.66% | NCI-H522 lung -21.8% | K-562 leukemia 9.57% | SF-295 CNS 9.3%
inactive: NCI-H23 lung 19.3% | NCI-H226 lung 54.9% | NCI-H322M lung 32% | HOP-62 NSCLC 18.8% | A549/ATCC NSCLC 20.8% | 786-0 renal 28.1% | COLO 205 colon 13.6% | DU-145 prostate 23% | MALME-3M melanoma 44.4% | MDA-MB-231 breast 11.9% | RXF 393 renal 29.2% | SF-268 CNS 25.6% | SF-539 CNS 23.7% | M14 melanoma 18.6%

Cc1ccnc2nc(C(=O)OCC(=O)Nc3ccc(-c4ccccc4)cc3)nn12
inactive: NCI-H23 lung 99.5% | NCI-H226 lung 110% | NCI-H322M lung 112% | HOP-62 NSCLC 94.5% | NCI-H460 lung 119% | HOP-92 NSCLC 69.7% | NCI-H522 lung 107% | A549/ATCC NSCLC 99.3% | 786-0 renal 99.8% | COLO 205 colon 104% | DU-145 prostate 109% | K-562 leukemia 61.8% | MALME-3M melanoma 115% | MDA-MB-231 breast 104% | RXF 393 renal 49.7% | SF-268 CNS 113% | SF-295 CNS 92.7% | SF-539 CNS 95.6% | M14 melanoma 99.9%

CCCCC[C@@H]1Cc2cc(O)c(C(=O)O)c3c2[C@H](C[C@@]2(CCCO2)O3)O1
active: HOP-92 NSCLC 4.89%
inactive: NCI-H23 lung 103% | NCI-H226 lung 110% | NCI-H322M lung 121% | HOP-62 NSCLC 93.6% | NCI-H460 lung 121% | NCI-H522 lung 89.7% | A549/ATCC NSCLC 105% | 786-0 renal 103% | COLO 205 colon 112% | DU-145 prostate 111% | K-562 leukemia 58.1% | MALME-3M melanoma 121% | MDA-MB-231 breast 101% | RXF 393 renal 73.4% | SF-268 CNS 116% | SF-295 CNS 101% | SF-539 CNS 103% | M14 melanoma 103%
